Shown are actives, neighbours in structure and some others; about 2.2% of the full set was active somewhere.
ANO1 block: blocks the mouse calcium-activated chloride channel TMEM16A | Q8BHY3 | HEK293 TMEM16A/YFP iodide influx fluorescence, ionomycin | normalized B-score (activity score, 25-100; higher = stronger inhibition) at 10 µM | 310,000 compounds, 1.2% hits;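 active = ratio plate-corrected score three or more library SD toward inhibition, starting fluorescence score within five deviations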;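 also: score derived from kinetic fluorescence span divided by baseline fluorescence per well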
NOD2-RIPK2 inh: blocks binding of human NOD2 to RIPK2; 360,000 compounds, 0.38% hits; AID 624267; inhibition, % at 4.98 µM; CHO BLA complementation NOD2-RIPK2, CCF4 ratio; O43353; in the data active = inhibition above about 21%;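 also: 0% = vehicle only and 100% = reference blocker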
TLR4 MyD88 comp: blocks binding of human TLR4 to MyD88; O00206+Q99836; HeLa CL3-4 TLR4/MyD88 BLA complementation, FRET ratio; inhibition, % at 8.4 µM; AID 861; 200,000 compounds, 0.18% hits; in the data active = inhibition above about 25%;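 also: 0% = vehicle and 100% = reference inhibitor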
TLR9-MyD88 block: blocks human TLR9 binding to MyD88; inhibition, % at 4.98 µM; Q9NR96+Q99836; 340,000 compounds, 0.21% hits; AID 504734; CHO BLA complementation TLR9-MyD88, CCF4 FRET ratio;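 active = inhibition above the mean over all tested compounds plus 3 SD, cut at about 21% in these data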;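 also: 0% = DMSO only wells and 100% = clavulanate BLA inhibitor control wells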
GRK2 inh: inhibitors of human GRK2 displacing RNA aptamer | P25098 | bead flow cytometry, FAM-aptamer displacement from GRK2 | inhibition of aptamer binding, % at 10 µM | 330,000 compounds, 0.59% hits;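 active = inhibition of aptamer binding above 40%, roughly 3 SD of noise, on plates passing a quality check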;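 also: median bead fluorescence of bound FAM aptamer so fluorescent compounds give negative values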
ANO1 activ: mouse TMEM16A channel activation, primary screen | Q8BHY3 | HEK293 TMEM16A/YFP-H148Q/I152L, iodide quench fluorescence; active compounds read low | B-score at 10 µM | 340,000 compounds, 0.3% hits;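 active = fluorescence-ratio B-score plate-corrected deviation score at least 3 library SD below zero, with starting fluorescence score within 5 deviations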;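 also: channel opened by trigger with iodide after compound preincubation; score built on the fluorescence ratio of max minus min over baseline; more negative score means more quench and so TMEM16A activation or potentiation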
The depositor's hits bear a star; i = inactive; . = no result given.

SMILES	ANO1 block	NOD2-RIPK2 inh	TLR4 MyD88 comp	TLR9-MyD88 block	GRK2 inh	ANO1 activ
Cn1cnc2c(=O)sc3ccccc3c21	i	9	.	11	2	i
CCC(Cc1ccccc1)NC(=O)CSc1ccsc1[N+](=O)[O-] (stereo unspecified)	i	2	4	10	16	i
CCOc1ccc(NS(=O)(=O)c2cc3c(cc2C)N(C)CCO3)cc1	i	-2	.	-17	4	-9*
COc1ccc(N=Cc2[nH]c3ccccc3c2O)cc1	i	-3	2	-5	11	-7.6*
O=C(OCc1ccccc1)N(CCCCN(CCCNCc1ccccc1)C(=O)OCc1ccccc1)CCCNCc1ccccc1	.	14	.	-9	.	-5.4*
COc1ccc([C@H]2CC(=O)C=C(c3ccc(-c4ccccc4)c(F)c3)C2)cc1OC	.	-4	.	0	0	-6.2*
Cc1cccc(CS(=O)(=O)c2nnc([C@H](Cc3ccccc3)NC(=O)OC(C)(C)C)o2)c1	i	65*	5	11	0	i
COc1ccc(CCNC(=O)C(=O)NCC2CCCN2S(=O)(=O)c2ccccc2)cc1OC (stereo unspecified)	25*	-2	.	-1	0	i
CC1=CC2=NC(=O)C(c3ccccc3)C(=O)N2C=C1 (stereo unspecified)	.	-2	.	6	.	i
Cc1cc(N2CCN(S(=O)(=O)c3ccc(Cl)cc3)CC2)c2ccccc2n1	100*	7	-2	2	0	i
Nc1ncc(Br)cc1S(=O)(=O)Nc1cc(C(F)(F)F)cc(C(F)(F)F)c1	100*	-12	.	-9	0	-5*
NS(=O)(=O)c1ccc(CNC(=S)Nc2ccc(Cl)c(Cl)c2)cc1	i	-4	-5	-4	0	-5.3*
N#C/C(=N/O)c1nc(-c2ccc(F)cc2)cs1	100*	2	-11	13	0	i
O=[N+]([O-])/C=C/c1c(OCc2ccccc2)ccc2ccccc12	i	82*	13	27*	0	i
O=c1[nH]nc(Cc2ccccc2)c2ccccc12	i	-7	8	6	0	i
Cc1cc(C)c(C#N)c(SCSCc2ccccc2)n1	i	-7	1	-5	0	i
CCC(C)(C)NC(=O)COc1ccc(C(=O)c2ccccc2)cc1	25*	-5	5	11	6	i
COc1ccc(O)c(CN2CCCC(N3CCc4ccccc4C3)C2)c1 (stereo unspecified)	i	13	.	0	2	i
CC(C)C(=O)N1CCN(c2ccc(NC(=O)c3ccc4c(c3)OCCO4)cc2Cl)CC1	100*	-13	1	4	0	i
Cc1ccc(N(C(=O)Nc2ccccc2)C2=NCCC2)cc1	i	-3	.	.	1	i
CCc1nc2c(OCc3ccc(F)cc3)cccn2c1N(C)C(=O)c1ccc(C)cc1	.	-2	.	.	.	.
C#CCOCCOCCOCCNc1nc(N2CCN(C(=O)CCCCCCCCCCNC(=O)[C@@H](CCSC)n3cc(CCO)nn3)CC2)nc(N2CCN(C(=O)CCCCCCCCCCNC(=O)[C@H]([C@@H](C)CC)n3cc(CCCCN=C(N)N)nn3)CC2)n1	i	30*	.	1	0	-23*
CCN(CC)S(=O)(=O)c1cc(NC(=O)c2ccc(-n3cncn3)c([N+](=O)[O-])c2)ccc1C	100*	-1	.	9	0	i
COc1cccc(-c2nn(C)c3sc(C(=O)N4CCN(c5ccccn5)CC4)cc23)c1	25*	3	10	-16	2	i
COc1ccccc1NC(=O)c1ccccc1NS(=O)(=O)c1cccs1	i	2	-8	-9	2	i
SMILES	ANO1 block	NOD2-RIPK2 inh	TLR4 MyD88 comp	TLR9-MyD88 block	GRK2 inh	ANO1 activ
COc1ccccc1C(=O)Nc1nc(-c2ccc(S(=O)(=O)N3CCOCC3)cc2)cs1	100*	4	-10	4	0	i
C/C=C(/C(=C/C)c1ccc(O)cc1)c1ccc(O)cc1	i	7	5	-5	2	i
O=C(Nc1nnc(C2CC2)s1)C1COc2ccccc2O1 (stereo unspecified)	i	7	-19	11	2	i
NS(=O)(=O)c1ccc(CCNC(=O)CCCOc2ccccc2)cc1	i	-8	-19	0	1	-4.6*
CN1C(C(=O)NCc2cccc(Br)c2)CC2Cn3c(nc4cc(Cl)c(Cl)cc43)C21 (stereo unspecified)	i	-15	.	-4	1	-4.8*
Cc1cccc2nc(-c3ccccc3)nc(N[C@@H](CO)c3ccccc3)c12	i	12	0	2	1	i
C[N+](C)(C)CCC(=O)N1C/C(=C/c2ccccc2)C(=O)/C(=C\c2ccccc2)C1	.	-8	.	3	.	i
CCCN(C)C1CN(Cc2cn(Cc3ccccc3)nn2)S(=O)(=O)C1 (stereo unspecified)	.	-4	.	.	.	.
COc1ccc(S(=O)(=O)N2CCN(C(=O)c3cc4c(s3)CCCC4)CC2)cc1	.	0	.	2	2	-34*
Cc1cc(C)c2nc(Nc3nc(CSc4nc5ccccc5[nH]4)cc(=O)[nH]3)nc(C)c2c1	.	-16	.	2	.	-6.4*
Cn1c(=O)c2cc(NC(=O)CCc3ccc4c(c3)OCO4)ccc2n1Cc1ccc(F)cc1	.	3	.	.	.	.
Cc1cccc(C)c1NC(=O)C(c1ccncc1)N1CCN(CCN(C)C)CC1 (stereo unspecified)	.	-9	.	.	.	.
Cc1cccc(NC(=O)COc2cccc3c2CCN(Cc2ccccc2)C3=O)c1C	i	-6	2	4	0	-6.5*
CCc1c(-c2cccc(OC)c2)ncn1Cc1cccc(-c2ccccc2)c1	.	-3	.	.	.	.
O=C(C1CCN(S(=O)(=O)N2CCC3(CC2)OCCO3)CC1)N1CCc2ccccc2C1	i	-12	-5	5	2	i
CC(C)NC(=O)c1onc(CSc2ccc(Cl)cc2)c1C(=O)NC(C)C	i	-1	.	-10	3	i

Screening data (PubChem BioAssay)
